# Results filed as inconclusive are left out. Active and inactive are the calls of the source. Calls come from the whole dose curve; as a rule, active = well fitted activation curve with a large enough effect; inconclusive = small, poorly fitted or top-dose-only effect; inactive = no such curve, though single readings can be large or run the other way.
# Assay: Activators of T cell receptors: Hit Validation;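 note: cytokine measured is secreted IL-2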; for activation: 0% is about no effect
# Settings: primary human leukocytes, cytokine release by HTRF, 48 h, TCR-stimulated with anti-CD3 beads; series mostly up to 46.1 µM; activation: at the top concentration
# How it was run: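 Primary human leukocytes incubated 48 hr with anti-CD3 beads plus compound, without co-stimulation. Secreted IL-2 quantified by HTRF (europium cryptate donor, d2 acceptor, 665 nm emission).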
# Potency is the fitted concentration of half-maximal effect.
SMILES,activation,Potency
C/C(=N\NC(=O)COc1ccc([N+](=O)[O-])cc1)c1ccco1,11.5% (inactive),
O=C1N/C(=C/c2cccs2)C(=O)N1Cc1ccc(Br)cc1,-6.9% (inactive),
O=C(COc1ncnc2c(Cl)cc(Cl)cc12)Nc1cc([N+](=O)[O-])ccc1Cl,4.07% (inactive),
COc1cc(C)c(NC(=S)NCCCN2CCOCC2)cc1OC,13.1% (inactive),
CC1CCCC(C)N1C(=O)COC(=O)C12CC3CC(CC(Cl)(C3)C1)C2 (stereo not given),4.37% (inactive),
Cc1ccc(NC(=O)CN(C)C(=O)COC(=O)c2nccnc2N)cc1,7.01% (inactive),
CCn1nnnc1NC(=O)c1ccc2ccccc2c1,3.62% (inactive),
Cc1ccc(S(=O)(=O)N(C)/N=C/C=C/c2ccccc2)cc1,8.67% (inactive),
Cc1ccc(C(CC(=O)O)Nc2nc(N3CCOCC3)nc(N3CCOCC3)n2)cc1 (stereo not given),9.58% (inactive),
CC(=O)c1cccc(NC(=O)C(C)OC(=O)c2cccc(S(=O)(=O)N3CCN(C)CC3)c2)c1 (stereo not given),8.26% (inactive),
Oc1ccccc1CN1CCCC(N2CCN(c3cccc(C(F)(F)F)c3)CC2)C1 (stereo not given),10.3% (inactive),
CC(C)NC(=O)CCCn1c(=S)[nH]c2cc3c(cc2c1=O)OCO3,1.07% (inactive),
COc1ccc(NC(=O)C2CC(=O)N(Cc3ccco3)C2)cc1Cl (stereo not given),0.922% (inactive),
CC1(NC(=O)CCNC(=O)c2ccc(C(C)(C)C)cc2)CCS(=O)(=O)C1 (stereo not given),6.9% (inactive),
Cc1n[nH]c(C)c1S(=O)(=O)N1CCCC(C(=O)Nc2nccs2)C1 (stereo not given),-0.963% (inactive),
CCOC(=O)C1CCCN(C(=O)c2cccc(S(=O)(=O)N3CCCC3)c2)C1 (stereo not given),-2.23% (inactive),
CC(c1nnc(SCC(=O)c2c(N)n(C3CC3)c(=O)[nH]c2=O)n1-c1ccc(F)cc1)N(C)C (stereo not given),1.48% (inactive),
COc1ccc(S(=O)(=O)Nc2ccc3cn[nH]c3c2)cc1[N+](=O)[O-],-4.82% (inactive),
CCOC(=O)C1CCN(C(=O)c2cccc(S(=O)(=O)N3CCc4ccccc43)c2)CC1,4.53% (inactive),
CCCCN1CCC(COC(=O)c2cc(Cl)c(N)c3c2OCCO3)CC1,5.26% (inactive),
CC(C)CSc1nc2c(c(=O)[nH]c(=O)n2C)n1CC(O)COc1cccc2ccccc12 (stereo not given),10.2% (inactive),
CN(CC(=O)Nc1ccc(N2CCOCC2)cc1)C(=O)c1ccc(CS(C)(=O)=O)cc1,6.41% (inactive),
Cc1ccc(S(=O)(=O)NC23CC4CC(CC(C4)C2)C3)cc1,4.65% (inactive),
CC(=O)NS(=O)(=O)c1ccc(NC(=S)NC(=O)COc2ccccc2C)cc1,,14.1 µM (active)
COc1cc(C(=O)OCCCN2CCCN(CCCOC(=O)c3cc(OC)c(OC)c(OC)c3)CC2)cc(OC)c1OC,-2.16% (inactive),
Cc1cc(Cl)ccc1OCC(=O)OCC(=O)Nc1cccnc1Cl,4.56% (inactive),
COc1ccc(CN2CCN(C(=O)c3cc(C4CC4)nn3-c3ccccc3)CC2)cc1F,3.73% (inactive),
CCCc1nc2ccccc2c(=O)n1CCc1ccccc1,4.77% (inactive),
CN(C)CCC[C@]1(c2ccc(F)cc2)OCc2cc(C#N)ccc21,10.7% (inactive),
CCOc1cc(/C=N/O)cc(Br)c1OCC(=O)NCc1ccccc1,8.09% (inactive),

# Source: PubChem BioAssay AID624298 (National Center for Advancing Translational Sciences (NCATS), 2012)
